Results filed as inconclusive are left out. Entries that show only a call come without a potency. Values without a mark were called inactive. Activity calls are given as the source filed them. The call rests on the fitted dose curve; in most records, active means well fitted cell-killing curve with a large enough effect; inconclusive means small, poorly fitted or top-dose-only effect, or effect the other way; inactive means no such curve, though single readings can be large or run the other way.
Key:
[1] = Viability qHTS for spleen associated tyrosine kinase inhibitor (SYKi) naive MV4-11 cells (AID 1963823); further: nearly all actives have a fitted effect of over 40% in size
How it was run: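 Read-out: CellTiter-Glo luminescence. Exposure: 72 hr, 37 C, 5% CO2, 95% humidity. Cells: MV4-11 without SYK inhibitor history, 500/well, qHTS format.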

[2] = Viability qHTS for spleen associated tyrosine kinase inhibitor (SYKi) drug resistant MV4-11 cells (AID 1963824); further: nearly all actives have a fitted effect of over 35% in size
How it was run: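 SYK inhibitor-resistant MV4-11 AML cells, 500 per well, added to predispensed compounds and incubated 72 hr at 37 C, 5% CO2. Viability measured by CellTiter-Glo luminescence after 10 min at room temperature.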
Potency means the concentration at half of the fitted maximal effect.

| Compound | Potency [1] | Potency [2] | viability (% of control) [1] | viability, % of control [2] |
| --- | --- | --- | --- | --- |
| O=C(/C=C/c1ccc(O)cc1)OCC1OC(O)C(OC2OC(CO)C(O)C(O)C2O)C(O)C1O (stereo unspecified) | inactive | inactive | – | – |
| CC12CC34CC(O)C5C(CO)(CO)CC(=O)CC5(C)C3CC1C2C4 (stereo unspecified) | inactive | inactive | – | – |
| C[C@@H]1O[C@@H](O[C@H]2[C@@H]3C=CO[C@@H](O[C@@H]4O[C@H](CO)[C@@H](O)[C@H](O)[C@H]4O)[C@@H]3[C@@]3(CO)O[C@@H]23)[C@H](O)[C@H](OC(=O)/C=C/c2ccc(O)c(O)c2)[C@H]1O | inactive | inactive | – | – |
| CC1CC(O)CC(C)(C)C1(O)CCO (stereo unspecified) | inactive | inactive | – | – |
| C=C1C(=O)OC2/C=C(\C)CC/C=C(\C)CC(OC(C)=O)C12 (stereo unspecified) | 2.59 µM (active) | 2.59 µM (active) | – | – |
| Cc1onc(-c2c(F)cccc2Cl)c1C(=O)N[C@@H]1C(=O)N2[C@@H]1SC(C)(C)[C@@H]2C(=O)O | inactive | 13 µM (active) | – | – |
| O=C(O)/C=C/c1ccc(O[C@@H]2O[C@H](CO)[C@@H](O)[C@H](O)[C@H]2O)cc1 | inactive | inactive | – | – |
| Cc1cn([C@H]2C[C@H](O)[C@@H](CO)O2)c(=O)nc1N | inactive | inactive | – | – |
| CCC(=O)N1CCc2cc(OC)c(O)cc2C1 | inactive | inactive | – | – |
| O=C(Nc1nc2cc(C(F)(F)F)cc(NC3CC3)n2n1)c1cccnc1 | 3.66 µM (active) | 2.59 µM (active) | – | – |
| O=C(O[C@H]1[C@@H]2C=CO[C@@H](O[C@@H]3O[C@H](CO)[C@@H](O)[C@H](O)[C@H]3O)[C@@H]2[C@@]2(CO)O[C@@H]12)c1ccc(O)cc1 | inactive | inactive | – | – |
| COc1ccc(CCO[C@@H]2O[C@H](CO[C@@H]3OC[C@H](O)[C@H](O)[C@H]3O)[C@@H](O)[C@H](O)[C@H]2O)cc1 | inactive | inactive | – | – |
| CC(C)c1nc(-c2ccc(NC(=O)Nc3cccc(C(F)(F)F)c3)c3ccccc23)c2c(N)nccn12 | 0.366 µM (active) | 0.411 µM (active) | – | – |
| N#CN1CCC[C@@H](n2nc(-c3ccc(Oc4ccc(F)cc4F)cc3)c(C(N)=O)c2N)C1 | 13 µM (active) | 18.6 µM (active) | – | – |
| COC(=O)C1=COC(OC2OC(CO)C(O)C(O)C2O)C2C(C)CC(=O)C12O (stereo unspecified) | inactive | inactive | – | – |
| CCN1CCN(c2ccc(Nc3ccc(-c4ccc(C(N)=O)cc4)n4ncnc34)cc2)CC1 | 0.517 µM (active) | 0.651 µM (active) | – | – |
| CC1(C)CC[C@]2(C(=O)O[C@@H]3O[C@H](CO)[C@@H](O)[C@H](O)[C@H]3O)CC[C@]3(C)C(=CCC4[C@@]5(C)C[C@@H](O)[C@H](O)[C@@](C)(CO)C5CC[C@]43C)C2C1 (stereo partly specified) | inactive | inactive | – | – |
| CCOc1nc2cccc(C(=O)OCc3oc(=O)oc3C)c2n1Cc1ccc(-c2ccccc2-c2noc(O)n2)cc1 | inactive | inactive | – | – |
| CC1C(OC(=O)c2ccccc2)C(O)C2C(C(=O)O)=COC(OC3OC(CO)C(O)C(O)C3O)C12 (stereo unspecified) | inactive | inactive | – | – |
| CC(O)(C(=O)O)C1CCC2(C)C1CCC1(C)C2CCC2C3(C)CCC(O)C(C)(COC4OC(CO)C(O)C(O)C4O)C3CCC21C (stereo unspecified) | inactive | inactive | – | – |

| Compound | Potency [1] | Potency [2] | viability (% of control) [1] | viability, % of control [2] |
| --- | --- | --- | --- | --- |
| CC1(C)CCCC2(C)C(CO)C3CCC2C31 (stereo unspecified) | inactive | inactive | – | – |
| C=CC(C)(C)c1[nH]c2ccccc2c1C[C@@H]1NC(=O)[C@H](Cc2c[nH]c3ccccc23)NC1=O | inactive | 0.252 µM (active) | – | – |
| O=C(O)CCc1cc2ccoc2cc1O[C@@H]1O[C@H](CO[C@@H]2OC[C@](O)(CO)[C@H]2O)[C@@H](O)[C@H](O)[C@H]1O | inactive | inactive | – | – |
| CC(C)C1(O)C=C2C(=O)CC3C(C)(C(=O)O)CCCC3(C)C2CC1 (stereo unspecified) | inactive | inactive | – | – |
| CC1=C(C(=O)O)/C(=C\CO[C@@H]2O[C@H](CO)[C@@H](O)[C@H](O)[C@H]2O)C(OC(=O)/C=C\c2ccc(O)cc2)C1 (stereo partly specified) | inactive | inactive | – | – |
| CC1CCC2(C(=O)O)CCC3(C)C(=CCC4C5(C)CCC(OC(=O)/C=C/c6ccccc6)C(C)(C)C5CCC43C)C2C1C (stereo unspecified) | inactive | inactive | – | – |
| COc1cc2c(cc1OC)C(C(C(=O)N(CCc1ccc(OC)c(OC)c1OC)CCc1ccc(OC)c(OC)c1OC)c1ccccc1)=NCC2 (stereo unspecified) | 15 µM (active) | 21.1 µM (active) | – | – |
| O=C(/C=C/c1c(C(=O)O)[nH]c2cc(Cl)cc(Cl)c12)Nc1ccccc1 | inactive | inactive | – | – |
| C/C(=C\CCC(C)C1CC(O)C2(C)C3CCC4C(C)(C)C(OC5OCC(O)C(O)C5O)CCC45CC35CC(O)C12C)C(=O)O (stereo unspecified) | inactive | inactive | – | – |
| CC[C@H]1OC(=O)[C@H](C)C(=O)[C@H](C)[C@@H](OC2O[C@H](C)C[C@H](N(C)C)[C@H]2O)[C@@H](C)C[C@@H](C)C(=O)/C=C/[C@]1(C)O (stereo partly specified) | inactive | inactive | – | – |
| COc1cc(C2Oc3c(O)cc(CCCO)cc3C2CO)ccc1O[C@H]1O[C@H](C)[C@@H](O)[C@H](O)[C@@H]1O (stereo partly specified) | inactive | inactive | – | – |
| CN(C)CC/C=C1\c2ccccc2COc2ccccc21 | inactive | inactive | – | – |
| CCOC(=O)[C@H](CCc1ccccc1)N[C@@H](C)C(=O)N1C2CCCCC2C[C@H]1C(=O)O (stereo partly specified) | 16.4 µM (active) | 6.51 µM (active) | – | – |
| CCN(CC)C(=O)C(c1ccccc1)N1CCN(c2ccc(NC(=O)c3ccccc3-c3cccnc3)cc2F)CC1 (stereo unspecified) | inactive | inactive | – | – |
| Cc1ccc(NS(=O)(=O)c2cc3c(cc2NC(C)CO)NC(=O)CC3)cc1C (stereo unspecified) | 12.9 µM (active) | 10.2 µM (active) | – | – |
| COC1CC(O[C@H]2CC[C@@]3(C)C(=CC[C@]4(O)C3[C@H](OC(C)=O)[C@@H](OC(=O)c3ccccc3)[C@]3(C)[C@@H](C(C)=O)CC[C@@]34O)C2)OC(C)C1OC1CC(OC)C(OC2CC(OC)C(OC3OC(C)C(OC4OC(CO)C(O)C(O)C4O)C(OC)C3O)C(C)O2)C(C)O1 (stereo partly specified) | – | – | 74.5% [at 9.25 µM] | 66.2% [at 9.25 µM] |
| CCOC(=O)c1cnc2ccc(-c3cncc(NS(=O)(=O)c4ccccc4)c3)cn12 | 0.326 µM (active) | 0.231 µM (active) | – | – |
| C=C[C@H]1[C@H](O[C@@H]2O[C@H](CO[C@@H]3OC[C@](O)(CO)[C@H]3O)[C@@H](O)[C@H](O)[C@H]2O)OC=C2C(=O)OCC[C@H]21 | inactive | inactive | – | – |
| O=C(c1cc2c(cc1F)OC(c1ccc(F)cc1)(c1ccc(Cl)cc1Cl)O2)N1CCOCC1 (stereo unspecified) | inactive | inactive | – | – |
| C/C=C(\C)[C@@H]1C(C)=C[C@@H]2[C@H]([C@@H]1/C=C/C=C/C(=O)O)[C@@H](C)CC[C@@H]2O | 6.4 µM (active) | 3.6 µM (active) | – | – |

| Compound | Potency [1] | Potency [2] | viability (% of control) [1] | viability, % of control [2] |
| --- | --- | --- | --- | --- |
| CC(=O)N[C@H]1CCN(c2ccc(C3=NOC(CN[S+](=O)([O-])C(C)C)C3)cc2F)C1 (stereo partly specified) | inactive | 13 µM (active) | – | – |
| COc1c(F)cccc1C(=O)N1C[C@@H](C)CC[C@H]1CNc1ccc(Br)cn1 | 9.2 µM (active) | 9.2 µM (active) | – | – |
| Cc1cn2cc(C(=O)N(C)CCO)cc(NC3CCOc4cccc(C)c43)c2n1 (stereo unspecified) | inactive | inactive | – | – |
| Fc1ccc(N2CCCCC2)c(NC(=S)c2ccncc2)c1 | 11.6 µM (active) | 9.2 µM (active) | – | – |
| CC(=O)c1c(C)cccc1O[C@@H]1O[C@H](CO)[C@@H](O)[C@H](O)[C@H]1O | inactive | inactive | – | – |
| C/C=C(/COC(=O)/C(C)=C/C)C(=O)OC(CC)c1ccc(OC)c(OC)c1 (stereo unspecified) | inactive | inactive | – | – |
| Cc1cc(C(=O)N2Cc3cnn(C)c3Nc3ccccc32)ccc1CNC(=O)N1CCC[C@H]1C(=S)N1CCCN(C)CC1 | inactive | inactive | – | – |
| N#C/C(=C1/Nc2ccccc2S1)c1ccnc(OCc2ccc(CN3CCOCC3)cc2)n1 | 10.5 µM (active) | 8.33 µM (active) | – | – |
| CC(=O)N[C@H]1[C@H](O[C@H]2CC[C@@]3(C)C(CC[C@]4(C)C3CC=C3[C@@H]5CC(C)(C)CC[C@]5(C(=O)OC5OCC(O)C(O)C5O)CC[C@]34C)C2(C)C)O[C@H](COC2OC(C)C(O)C(OC3OC(C)C(O)C(O)C3O)C2O)[C@@H](O)[C@@H]1O (stereo partly specified) | – | – | 83.4% [at 9.25 µM] | 87% [at 9.25 µM] |
| C=CC(C)(O)CC/C=C(\C)COC1O[C@H](CO)[C@@H](O)[C@H](O)[C@H]1O (stereo partly specified) | inactive | inactive | – | – |
| CC1(C)CC[C@]2(C(=O)O)CC[C@]3(C)C(=CCC4[C@@]5(C)CC[C@H](O[C@@H]6O[C@H](C(=O)O)[C@@H](O)[C@H](O)[C@H]6O)C(C)(CO)C5CC[C@]43C)C2C1 (stereo partly specified) | inactive | inactive | – | – |
| CC1(C)CC[C@]2(C(=O)O)CC[C@]3(C)C(=CCC4[C@@]5(C)CC[C@H](O[C@@H]6O[C@H](C(=O)O)[C@@H](O[C@@H]7OC[C@@H](O)[C@H](O)[C@H]7O)[C@H](O)[C@H]6O)C(C)(C)C5CC[C@]43C)C2C1O (stereo partly specified) | inactive | inactive | – | – |
| O=C(O[C@@H]1O[C@H](CO)[C@@H](O)[C@H](O)[C@H]1O)c1c(O)cc(O)cc1/C=C/c1ccccc1 | inactive | inactive | – | – |
| C=CC1(C)C=C2CCC3C(C)(C)C(O[C@@H]4O[C@@H](CO)[C@H](O)[C@H]4O)CCC3(C)C2CC1O[C@@H]1O[C@H](C)[C@H](O)[C@H](O)[C@H]1O (stereo partly specified) | inactive | inactive | – | – |
| CC1=CC(=O)[C@]2(O[C@@H]3O[C@@H](C)[C@H](O)[C@@H](O)[C@H]3OC(=O)/C=C/c3ccccc3)C=CO[C@@H](O[C@@H]3O[C@H](CO)[C@@H](O)[C@H](O)[C@H]3O)[C@H]12 | inactive | inactive | – | – |
| CN(CCc1ccc(Nc2ncc(-c3cccnc3)s2)cc1)Cc1ccccc1 | 0.366 µM (active) | 0.651 µM (active) | – | – |
| CC1=COC(OC2OC(CO)C(O)C(O)C2O)C2C(CO)CC(OC(=O)/C=C/c3ccc(O)cc3)C12 (stereo unspecified) | inactive | inactive | – | – |
| Cn1c(=O)c2nc(/C=C/c3cccc(Cl)c3)n(C)c2n(C)c1=O | inactive | inactive | – | – |

From PubChem BioAssay (NCATS)
